Rows were chosen to be rich in hits. Some 14% of all compounds tested hit in one or more screens of this group.
USP17 block: inhibitors of human USP17 deubiquitinase. Ubiquitin carboxyl-terminal hydrolase 17-like protein 5 (Homo sapiens), A8MUK1. purified USP17, Ub-rhodamine cleavage fluorescence, 3 h. inhibition, % at 50 µM. actives 6.5% (n = 47,000). AID 1645855, 2021
Target sequence (A8MUK1 whole entry, looked up): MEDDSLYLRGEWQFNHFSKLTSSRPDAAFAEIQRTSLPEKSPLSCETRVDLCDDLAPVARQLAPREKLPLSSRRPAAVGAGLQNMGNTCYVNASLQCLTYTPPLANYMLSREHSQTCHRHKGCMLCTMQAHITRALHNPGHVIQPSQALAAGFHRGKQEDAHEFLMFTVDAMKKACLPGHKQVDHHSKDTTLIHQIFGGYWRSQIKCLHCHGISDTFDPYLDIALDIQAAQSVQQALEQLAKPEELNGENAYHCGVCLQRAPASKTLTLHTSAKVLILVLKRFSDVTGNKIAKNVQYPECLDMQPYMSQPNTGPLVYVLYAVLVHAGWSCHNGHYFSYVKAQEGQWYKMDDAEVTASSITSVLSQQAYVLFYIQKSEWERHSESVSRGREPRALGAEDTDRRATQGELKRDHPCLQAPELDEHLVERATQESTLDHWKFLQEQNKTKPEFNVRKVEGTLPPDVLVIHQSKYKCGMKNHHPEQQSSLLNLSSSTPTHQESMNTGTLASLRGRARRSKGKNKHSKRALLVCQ
USP10 inh: inhibitors of human USP10 deubiquitinase; Ubiquitin carboxyl-terminal hydrolase 10 (Homo sapiens), Q14694; purified USP10, Ub-rhodamine fluorescence, 60 min; inhibition, % at 20 µM; actives 1.1% (n = 47,000); AID 1645856, 2021
USP30 block: inhibitors of human USP30 deubiquitinase | Ubiquitin carboxyl-terminal hydrolase 30 (Homo sapiens), Q70CQ3 | purified USP30, Ub-rhodamine cleavage fluorescence | inhibition, % at 25 µM | actives 5.3% (n = 47,000)
USP28 block: inhibitors of human USP28 deubiquitinase. inhibition, % at 25 µM. AID 1645857, 2021. actives 3% (n = 47,000). Ubiquitin carboxyl-terminal hydrolase 28 (Homo sapiens), Q96RU2. purified USP28, Ub-rhodamine cleavage fluorescence, 30 min
USP8 inh: inhibitors of human USP8 deubiquitinase; actives 4.2% (n = 47,000); purified USP8, Ub-rhodamine cleavage fluorescence, 30 min; inhibition, % at 20 µM; AID 1645853, 2021
The depositor's hits bear a star; x = not tested or not shown. Cut-off read from the data, not from the text of the source: active = inhibition above about 30%; inactive = the rest.

SMILES | USP17 block | USP10 inh | USP30 block | USP28 block | USP8 inh
Cc1cccc(C(=O)N2CCc3cc(-c4nc(NC(=O)CN(C)C5CCCCC5)sc4C)ccc32)c1 | 30 | 5 | 10 | 12 | 19
Cc1ccccc1C(=O)Nc1ccc2c(c1)Sc1ncccc1C(=O)N2C | 5 | -6 | -51 | -7 | 10
COc1ccc(-n2ccc(=O)c(-c3nc(-c4ccccc4F)no3)n2)cc1OC | 0 | -6 | -284 | 63* | 45*
COc1ccc(-c2[nH]ncc2CN2CCN(c3ccc(F)cc3)CC2)cc1 | -35 | 3 | -16 | -6 | -115
COC(=O)C(Cc1ccc(C)cc1)(C(=O)OC)c1ccc([N+](=O)[O-])cc1 | 1 | 5 | -1 | 1 | -13
O=C(NCCCc1nc2ccccc2n1Cc1c(F)cccc1Cl)c1ccco1 | 34* | 1 | 11 | 5 | 10
CSc1ccccc1C(=O)Nc1nc(-c2ccncc2)cs1 | 55* | 7 | 34* | 4 | -1
CC(C)(C)c1cc2nc3c(c(=O)n2[nH]1)CN(Cc1ccc(Br)s1)CC3 | 6 | 12 | 21 | 5 | 40*
COc1ccc(OC)c(-c2cn3ccn(-c4ccc(F)c(Cl)c4)c(=O)c3n2)c1 | 39* | 31* | 19 | 17 | 94*
CC(C)CC(=O)N1CC(C(=O)Nc2ccc(F)cc2)C2(CCOCC2)C1 (configuration not stated) | 46* | -1 | 15 | 6 | 0
COC(=O)c1cc2c(ccn2-c2ccc(F)cc2)n1CCC#N | 4 | 1 | -21 | -8 | 7
Cc1nc(-c2csc(S(=O)(=O)N3CCc4ccccc43)c2)no1 | -2 | 2 | -1 | 3 | -13
O=C(Nc1ccccc1Br)c1ccn(COc2ccccc2F)n1 | 65* | 6 | 34* | 19 | 6
O=C1/C(=C/c2ccccc2)CC/C1=C\c1ccccc1 | 26 | 9 | 17 | 14 | 44*
COc1ccccc1OCCCn1c(CN(C)C(=O)c2ccco2)nc2ccccc21 | -10 | 1 | -1 | 1 | -7
CCOc1ccccc1C(=O)Nc1cccn2nc(C3CC3)nc12 | -19 | 0 | -43 | -4 | 0
CCn1c(=O)c2nscc2n(CC(=O)Nc2cccc(C)c2)c1=O | 0 | 0 | -2 | -2 | -3
COc1cccc(CNc2nc3ccc(C)cc3cc2-c2noc(C)n2)c1OC | -10 | -5 | -48 | -31 | -2
Cc1cc(Cl)ccc1OCC(=O)Nc1ncnc2sc3c(c12)CCCC3 | 26 | -1 | -51 | -7 | -9
Cc1ccc2cc(-c3noc(CCC(=O)NC4CCCC4)n3)c(=O)[nH]c2c1 | 4 | 47* | 22 | -5 | 75*
CC(C)(C)c1ccc(Cn2ccc(-c3ccco3)c(C#N)c2=O)cc1 | -73 | -9 | -292 | -70 | 8
Cc1ccc2[nH]c(=O)c(CN(CC3COCCO3)C(=O)Nc3ccccc3F)cc2c1 (configuration not stated) | 13 | 0 | 37* | 7 | 18
Cc1cc(C2CCCN2S(=O)(=O)c2ccc3c(c2)OCCO3)no1 (configuration not stated) | 16 | 0 | 20 | 19 | 29
COc1ccc(CNS(=O)(=O)Oc2ccccc2O)cc1OC | -88 | -2 | -27 | -12 | 4
CC(C)N1CCN(S(=O)(=O)c2cc(-c3nnc(C4CCCC4)o3)co2)CC1 | -20 | -5 | -69 | -39 | -15
SMILES | USP17 block | USP10 inh | USP30 block | USP28 block | USP8 inh
CCOC(=O)C1CCN(C(=O)COc2ccc3c(=O)c(Oc4ccc(F)cc4)c(C)oc3c2)CC1 | 0 | -4 | 30* | 3 | -2
CC(C)(C)C(=O)Nc1ccc(C(=O)Nc2cccc(-c3nnc(-c4ccccc4)o3)c2)cc1 | 44* | 38* | 55* | 30 | 4
COc1ccc(S(=O)(=O)N2CCc3nc4ccccc4n3CC2)cc1 | 57* | 2 | 54* | -11 | -97
O=C(CCCCCn1c(=O)[nH]c2ccccc2c1=O)Nc1ccccc1Br | 16 | 9 | 35* | 3 | 18
COc1ccc(-c2noc([C@@H]3C[C@H](NC(=O)Nc4ccc(C)cc4)CN3C)n2)cc1 | 4 | 24 | 42* | 9 | 25
CCOc1ccc(NC(=O)CCn2c(-c3ccc(OC)cc3)cc(C(C)=O)c2C)cc1 | 70* | 4 | 80* | 20 | 19
COc1c(O)c2c(c3cc(C(=O)O)[nH]c13)CCN2C(N)=O | 37* | 1 | 15 | 14 | 7
CC(=O)c1cccc(NC(=O)C2c3ccccc3C(=O)N(C3CCCC3)C23CCCCC3)c1 (configuration not stated) | -7 | -8 | -175 | -45 | 65*
COc1ccc(C(=O)Nc2cccc(C(=O)OCC(=O)c3ccc(Br)cc3)c2)cc1OC | 34* | 9 | 8 | 0 | 3
COc1ccc(C(=O)Nc2ccccc2Cc2ccccc2)c(OC)c1 | 23 | 11 | 27 | 19 | 19
Cc1nc2c(c(=O)n1CC(=O)Nc1ccccc1F)CCN(Cc1ccccc1)C2 | -17 | -1 | -59 | -14 | -11
O=C(Cn1c(CN2CCCCC2)nc2sc3c(c2c1=O)CCCC3)N1CCc2ccccc21 | 4 | -5 | -325 | -105 | -20
Cc1cccc(NC(=O)Cn2c(-c3nc(C)no3)cccc2=O)c1 | -1 | -1 | 7 | 9 | 7
Cc1nc2n(c(=O)c1C)CCN2Cc1cccc(C#N)c1 | -4 | -2 | -18 | -8 | -3
O=C(Nc1ccccc1Cl)c1cc(-c2ccncc2)n[nH]1 | 74* | -2 | 92* | 79* | -11
COc1ccc(CCNc2nc(-c3ccccc3)cc(-c3ccccc3)c2C#N)cc1OC | 37* | 7 | 26 | -2 | 3
CC(=O)N1CCc2cc(S(=O)(=O)NCCC(=O)Nc3cccc(C)c3C)ccc21 | 34* | 3 | 64* | 12 | 25
COc1ccc(C2CC(=O)N(Cc3ccc(F)cc3)C(=O)C2)cc1OC | 47* | 2 | 7 | 4 | 5
COc1ccc(C)cc1NC(=O)Cc1csc(NC(=O)c2ccc(=O)[nH]c2)n1 | 71* | -3 | -75 | 23 | 82*
COCCCNc1ncc(-c2cc(C)no2)c(-c2ccco2)n1 | -1 | -1 | -1 | 0 | 0
